Experimental data published in PubChem BioAssay AID743171 (National Center for Advancing Translational Sciences (NCATS), 2013).
Where “and” joins values, the source holds several entries; their conditions need not be identical. Identical values can stand only once. Inconclusive results are not listed. Calls of active or inactive are those of the source. The call rests on the fitted dose curve; in most records, active means well fitted inhibition curve with a large enough effect; inconclusive means small, poorly fitted or top-dose-only effect; inactive means flat fitted curve, though single readings scatter.

target: 15-hydroxyprostaglandin dehydrogenase [NAD(+)] (Homo sapiens) (UniProt P15428); experiment: Extended Characterization of HPGD Inhibitors: Activity in Primary Assay (HPGD); details: recombinant HPGD, NADH fluorescence, PGE2 substrate; series mostly up to 57.1 µM
Sequence (P15428 whole entry, looked up): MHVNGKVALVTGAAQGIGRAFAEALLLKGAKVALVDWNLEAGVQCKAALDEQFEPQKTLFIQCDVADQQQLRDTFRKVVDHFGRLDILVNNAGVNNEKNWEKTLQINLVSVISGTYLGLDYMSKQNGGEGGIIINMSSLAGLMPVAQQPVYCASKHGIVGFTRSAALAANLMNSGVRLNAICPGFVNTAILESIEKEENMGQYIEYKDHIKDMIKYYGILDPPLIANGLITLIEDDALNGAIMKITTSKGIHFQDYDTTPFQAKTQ
Excerpt: The central role of HPGD is to inactivate prostaglandins such as prostaglandin E2 (PGE2) or prostaglandin D2 (PGD2). These prostaglandins are involved in a number of processes, including inflammation, differentiation, and cellular signaling, which makes HPGD an important target for pharmacological intervention. Inhibition of 15-PGDH (HPGD) activity was screened by utilizing prostaglandin as an electron donor and NAD+ as an electron acceptor/cofactor. An increase in the fluorescence intensity due to conversion of NAD+ to NADH was used to measure the enzyme activity. All compounds were screened using a qHTS approach, where compounds are assayed using at least seven concentrations to generate concentration-response curves for every compound. Briefly, qHTS uses an inter-plate dilution method where the first plate contains the highest concentration of a set of compounds in DMSO, while subsequent plates contain the same compounds in the same well locations, but at successive lower concentrations. NIH Chemical Genomics Center [NCGC] NIH Molecular Libraries Probe Centers Network [MLPCN] MLPCN Grant: MH084681 Assay Submitter (PI): Structural Genomics Consortium
Three uL of enzyme (20 nM final concentration) were dispensed to 1536-well Greiner black solid bottom plates. Compounds (23 nL) were transferred via Kalypsys PinTool. The plates were incubated for 15 min at room temperature, and then 1 uL of substrate/cofactor solution (Substrate/cofactor solution: 1 mM NAD+ and 30 uM prostaglandin (Sigma, prostaglandin E2, #P5640)) were added to start the reaction. The plates were immediately transferred to and read 4 times every 30 seconds on a ViewLux High-throughput CCD imager (Perkin-Elmer) using 340 nm excitation and 450 nm emission fluorescence protocol. The fluorescence intensity difference between the last and the first time points, normalized against controls, was used to compute reaction progress.

Row | Compound | Potency
1 | Cc1cc(-c2nnc3n2CCCCC3)c(C)n1-c1cccc(Cl)c1 | 34.1 nM (active)
2 | O=C(c1ccc2c(c1)ncn2-c1ccc(C(F)(F)F)cc1)N1CCCCC1 | 85.7 nM (active)
3 | Cc1cc(-c2nnc3n2CCCCC3)c(C)n1-c1ccc(Br)cc1 | 48.2 nM (active)
4 | Cc1cccc(-n2cnc3cc(C(=O)N4CCCC4)ccc32)c1 | 383 nM (active)
5 | Fc1cccc(CSc2nc3ncc(Br)cc3[nH]2)c1 | 341 nM (active)
6 | N#Cc1ccc(CSc2nc3ncc(Br)cc3[nH]2)cc1 | 482 nM (active)
7 | Cc1ccccc1CSc1nc2ncc(Br)cc2[nH]1 | 76.4 nM (active)
8 | O=[N+]([O-])c1cccc(CSc2nc3ncc(Br)cc3[nH]2)c1 | 68.1 nM (active)
9 | Cc1cc(-c2nnc3n2CCCC3)c(C)n1-c1ccccc1 | 192 nM (active)
10 | Cc1cccc(-n2cnc3cc(C(=O)N4CCC(C(F)(F)F)CC4)ccc32)c1 | 1520 nM (active)
11 | CCOC(=O)c1ccc(-n2cnc3cc(C(=O)N4CCCCC4)ccc32)cc1 | 13.6 nM (active)
12 | CCCCn1cnc2cc(C(=O)N3CCCCC3)ccc21 | 68.1 nM (active)
13 | Cc1cc(-c2nnc3n2CCCCC3)c(C)n1-c1ccc(F)cc1 | 121 nM (active)
14 | Cc1cccc(-n2cnc3cc(C(=O)N4CCCCCC4)ccc32)c1 | 27.1 nM (active)
15 | c1ccc(-n2cc(-c3nnc4n3CCCCC4)c3ccccc32)cc1 | 681 nM (active)
16 | Brc1cnc2nc(SCc3ccncc3)[nH]c2c1 | 1520 nM (active)
17 | Cc1cccc(-n2cnc3cc(C(=O)N4CCN(C)CC4)ccc32)c1 | 2710 nM (active)
18 | O=C(c1ccc2c(c1)ncn2-c1ccc(Cl)cc1)N1CCCCC1 | 21.5 nM (active)
19 | Cc1cccc(-n2cnc3cc(C(=O)N4CCCC(c5ccccc5)C4)ccc32)c1 (stereo not given) | 429 nM (active)
20 | Clc1ccccc1CSc1nc2ncc(Br)cc2[nH]1 | 54.1 nM (active)

Row | Compound | Potency
21 | c1ccc(-n2ccc(-c3nnc4n3CCCCC4)c2)cc1 | 607 nM (active)
22 | N#Cc1cccc(CSc2nc3ncc(Br)cc3[nH]2)c1 | 136 nM (active)
23 | CC(C)c1cccc(-n2cnc3cc(C(=O)N4CCCCC4)ccc32)c1 | 68.1 nM (active)
24 | O=[N+]([O-])c1ccccc1CSc1nc2ncc(Br)cc2[nH]1 | 96.1 nM (active)
25 | Cc1cc(-c2nnc3n2CCCCC3)c(C)n1-c1cccc2ccccc12 | 54.1 nM (active) and 108 nM (active)
26 | Cc1cc(-c2nnc3n2CCCCC3)c(C)n1-c1ccncc1 | 383 nM (active)
27 | O=C(c1ccc2c(c1)ncn2-c1cccc(Cl)c1)N1CCCCC1 | 12.1 nM (active)
28 | CCOC(=O)c1ccc(-n2c(C)cc(-c3nnc4n3CCCCC4)c2C)cc1 | 38.3 nM (active)
29 | CC(C)(C)n1cnc2cc(C(=O)N3CCCCC3)ccc21 | 34.1 nM (active)
30 | Cc1cccc(-n2cnc3cc(C(=O)NC4CCCC4)ccc32)c1 | 961 nM (active)
31 | Cc1cccc(-n2cnc3cc(C(=O)N4CCOCC4)ccc32)c1 | 3040 nM (active)
32 | Cc1cc(-c2nnc3n2CCCCCC3)c(C)n1-c1ccccc1 | 242 nM (active)
33 | FC(F)(F)c1ccc(-c2nc(-c3nnc4n3CCCCC4)c(C(F)(F)F)o2)cc1 | inactive
34 | CC(C)(C)c1cccc(-n2cnc3cc(C(=O)N4CCCCC4)ccc32)c1 | 171 nM (active)
35 | Cc1cc(-c2nnc3n2CCCCC3)c(C)n1-c1ccccc1 | 121 nM (active) and 54.1 nM (active) and 68.1 nM (active)
36 | Brc1cnc2nc(SCc3cccnc3)[nH]c2c1 | 1360 nM (active)
37 | Cc1cccc(-n2cnc3cc(C(=O)N4CCCC(C(F)(F)F)C4)ccc32)c1 (stereo not given) | 68.1 nM (active)
38 | Cc1cc(-c2nnc3n2CCCCC3)c(C)n1-c1ccc([N+](=O)[O-])cc1 | 108 nM (active)
39 | Clc1cccc(CSc2nc3ncc(Br)cc3[nH]2)c1 | 242 nM (active)
40 | Cc1cc(-c2nnc3n2CCCCC3)c(C)n1-c1cccc(C(F)(F)F)c1 | 48.2 nM (active)
